These results are taken from PubChem BioAssay (EPA / NIEHS).

Assay [1] is described as follows: ATG_XTT_Cytotoxicity: Cytotoxicity Assessment in the Attagene TRANS-FACTORIAL HepG2 Assay (AID 2283584). In short, it runs like this: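 24 h chemical exposure of reporter-transfected HepG2; XTT signal loss vs DMSO indicates cytotoxicity.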
A short description of assay [2]: TOX21_p53_BLA_p2_viability: Viability Assessment in the Tox21 HCT-116 p53 Agonism Beta-lactamase Assay, Phase 2 (AID 2283591).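 Further: compound exposure lasted 16 h at 37 °C; actives lower the ATP signal meaning cytotoxicity.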 In short, it runs like this: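 HCT116 p53-bla cells, 4000/well, dosed after 5 h plating (217-fold dilution of DMSO stocks) and incubated 16 h at 37C. Viability taken as cellular ATP by CellTiter-Glo luminescence after 30 min RT; signal loss marks cytotoxicity.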

Assay [3] addresses Cellular tumor antigen p53 (Homo sapiens) (UniProt P04637). The assay can be described thus: TOX21_p53_BLA_p2_ratio: Tox21 HCT-116 p53 Agonism Beta-lactamase Assay, Ratio, Phase 2 (AID 2283592). Summed up:
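DMSO-normalized, positive-direction endpoint derived from the 460 nm/530 nm FRET ratio in HCT116 p53 beta-lactamase reporter cells exposed 16 h at 37C and loaded with CCF4-AM for 2 h.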

A short description of assay [4]: TOX21_p53_BLA_p3_viability: Viability Assessment in the Tox21 HCT-116 p53 Agonism Beta-lactamase Assay, Phase 3 (AID 2283593).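 Further: cells exposed to compound for 16 h before reading.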 Summed up:
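HCT116 cells, 4000/well, dosed 5 h after plating by pin transfer (217-fold dilution from DMSO stock) and incubated 16 h at 37C, 5% CO2. Viability read as ATP luminescence with CellTiter-Glo after 30 min at room temperature.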

Assay [5] concerns the target Cellular tumor antigen p53 (Homo sapiens) (UniProt P04637). The assay can be described thus: TOX21_p53_BLA_p3_ratio: Tox21 HCT-116 p53 Agonism Beta-lactamase Assay, Ratio, Phase 3 (AID 2283596). Summed up: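 Cells were seeded at 4000/well, rested 5 h at 37C, then dosed with DMSO compound solutions (217-fold dilution) for 16 h. CCF4-AM substrate was loaded for 2 h at room temperature, and the 460/530 nm emission ratio was fitted for gain of signal versus DMSO.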

Assay [6] is described as follows: TOX21_p53_BLA_p4_viability: Viability Assessment in the Tox21 HCT-116 p53 Agonism Beta-lactamase Assay, Phase 4 (AID 2283597).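 Further: hits lower the luminescence signal meaning cytotoxicity.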 Summed up:
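In this multiplexed secondary endpoint, HCT116 cells (4000 per well, compound at 5 h, 16 h treatment) received CellTiter-Glo after the beta-lactamase read. Luminescence after 30 min RT reflects ATP, and falling signal marks cytotoxicity.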

The target of assay [7] is Cellular tumor antigen p53 (Homo sapiens) (UniProt P04637). The assay can be described thus: TOX21_p53_BLA_p5_ratio: Tox21 HCT-116 p53 Agonism Beta-lactamase Assay, Ratio, Phase 5 (AID 2283599). Summed up:
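HCT-116 p53-bla cells (4000/well) plated 5 h, dosed with compound (217-fold DMSO dilution) for 16 h at 37 C; CCF4-AM substrate 2 h at room temperature. Activity is the 460/530 nm emission ratio (405 nm excitation), fitted in gain-of-signal direction versus DMSO.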

The target is the same in assay [8]. The assay can be described thus: TOX21_p53_BLA_p4_ratio: Tox21 HCT-116 p53 Agonism Beta-lactamase Assay, Ratio, Phase 4 (AID 2283601). Summed up:
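HCT-116 p53 beta-lactamase reporter cells (4000/well) preincubated 5 h, then compound (217-fold dilution of DMSO stock) for 16 h at 37C. CCF4-AM substrate added 2 h at room temperature; 460/530 nm emission ratio fitted upward versus DMSO.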

Assay [9] in a line: TOX21_p53_BLA_p5_viability: Viability Assessment in the Tox21 HCT-116 p53 Agonism Beta-lactamase Assay, Phase 5 (AID 2283600). In short, it runs like this:
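Here cell health was gauged by ATP levels in wells holding 4000 cells, each treated 16 h with DMSO-delivered compounds at 217-fold dilution; reduced luminescence marked toxicity.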

Inconclusive results are not listed. Calls of active or inactive are those of the source. How the source made its calls: active means hit-call score of the fitted dose curve at least 0.9, where 1 is the maximum; inconclusive means response in the unintended direction; inactive means score below 0.9.

Chain of Cellular tumor antigen p53 (Homo sapiens) (P04637 whole entry, looked up): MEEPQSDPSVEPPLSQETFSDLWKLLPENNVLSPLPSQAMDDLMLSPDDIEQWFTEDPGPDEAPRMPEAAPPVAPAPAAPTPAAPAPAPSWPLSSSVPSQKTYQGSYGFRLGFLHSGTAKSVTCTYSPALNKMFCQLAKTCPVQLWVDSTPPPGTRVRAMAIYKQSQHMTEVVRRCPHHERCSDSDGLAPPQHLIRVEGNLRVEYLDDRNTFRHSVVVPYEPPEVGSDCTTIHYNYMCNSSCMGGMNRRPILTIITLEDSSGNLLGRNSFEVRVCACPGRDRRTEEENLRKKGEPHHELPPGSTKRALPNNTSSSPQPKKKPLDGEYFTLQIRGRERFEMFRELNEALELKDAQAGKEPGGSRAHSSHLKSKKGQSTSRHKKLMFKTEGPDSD

As for `O=C(CCl)Nc1ccccc1`, the outcome in [1], in [2], in assay [3], in [4], in assay [5] and in assay [6] was inactive. Moreover, the outcome in [7] and in assay [8] was inactive.
`O=C1c2ccccc2C(=O)C1C(=O)C(c1ccccc1)c1ccc(Cl)cc1` (stereo unspecified): the molecule was classed as inactive in [1], in assay [5], in assay [7], in assay [9] and in assay [8]. Besides, the AC50 – broadly, the concentration giving half of the maximal activity seen – in [2] was 29.4 µM (active); in assay [4], 15.9 µM (active); in assay [6], 37.3 µM (active).
As for `c1csc(-c2ccc(-c3cccs3)s2)c1`, the outcome in [1] and in assay [2] was inactive. Also, the AC50 in [3] was 50.2 µM (active); in [5] it was 41.9 µM (active); in assay [7], 59.3 µM (active); in [8], 46.1 µM (active).
As for `CCCCCCCCCCCCBr`, the result in assay [1], in [2], in assay [3], in assay [4], in [6] and in assay [7] was inactive. In addition, the molecule was classed as inactive in assay [9] and in assay [8].
Turning to `BrCCCCBr`, the call in [1], in [2], in assay [3] and in assay [6] was inactive.
As for `COC(=O)Nc1cccc(OC(=O)Nc2cccc(C)c2)c1`, the result in assay [1], in assay [2], in assay [3], in assay [4], in assay [5] and in assay [6] was inactive. Besides, in [9], the result was inactive.
With `Clc1cnc(Oc2ccc(Oc3ncc(Cl)cc3Cl)cc2)c(Cl)c1`, the result in assay [1], in [2], in assay [3], in assay [4], in [6] and in assay [7] was inactive. Also, the molecule was classed as inactive in assay [9] and in assay [8].
Regarding `CCCCOC(C)=O`, the molecule was classed as inactive in assay [1], in assay [2], in assay [3], in assay [4], in assay [5] and in assay [8].
Consider `CNC(=O)O/N=C/C(C)(C)S(C)(=O)=O`, for which the molecule was classed as inactive in assay [1], in [2], in [3], in assay [6], in assay [7] and in assay [9].
Take `C=CCN=C=S`: the result in assay [1], in assay [2], in [3], in assay [4], in [5] and in assay [6] was inactive. Moreover, the result in assay [7], in assay [9] and in assay [8] was inactive.
On to `Cc1cccc(C)c1NC(=O)CN1CCCC1=O`, for which the molecule was called inactive in assay [1], in [2], in assay [4], in assay [5], in assay [6] and in assay [7]. The molecule was called inactive in [9] and in assay [8].
As to `Cc1cc(-c2cc(C)c(N)c(C)c2)cc(C)c1N`, the molecule was called inactive in assay [1], in assay [2], in assay [4], in [5], in assay [6] and in [7]. Further, the result in assay [9] and in assay [8] was inactive.
As for `CCOC(=O)OC1=C(c2cc(C)ccc2C)C(=O)NC12CCC(OC)CC2` (stereo unspecified), the result in assay [1], in [2], in [4], in assay [6] and in assay [9] was inactive. Moreover, the figures for the AC50 in assay [5], in [7] and in assay [8] were 52.6 µM (active), 26.3 µM (active) and 54.7 µM (active), respectively.
As to `N#Cc1ccncc1`, the result in assay [1], in assay [2], in [3], in assay [5], in assay [7] and in assay [9] was inactive. The outcome in [8] was inactive.
For the molecule `O=[N+]([O-])c1ccccc1O`, the result in assay [1], in [2], in [3], in assay [4], in assay [6] and in assay [7] was inactive. Besides, the result in assay [9] and in assay [8] was inactive.
Consider `O=S1OC[C@@H]2[C@H](CO1)[C@]1(Cl)C(Cl)=C(Cl)[C@@]2(Cl)C1(Cl)Cl` (stereo partly specified), for which the result in [1], in [3], in assay [5], in [7], in assay [9] and in assay [8] was inactive. For the same molecule, the values for the AC50 in assay [2], in [4] and in assay [6] were 67.1 µM (active), 84.1 µM (active) and 83.6 µM (active), respectively.
As for `CCOP(=S)(OCC)OP(=S)(OCC)OCC`, the molecule was called inactive in [1], in [2], in [4], in [5], in assay [6] and in assay [7]. In assay [8], the outcome was inactive.
In the case of `O=C(O)CC(O)(CC(=O)O)C(=O)O`, the result in assay [1], in [2], in assay [3], in [4], in assay [5] and in [6] was inactive. For the same molecule, the outcome in assay [7], in assay [9] and in assay [8] was inactive.
Regarding `CC(C)[C@H](C(=O)OC(C#N)c1cccc(Oc2ccccc2)c1)c1ccc(OC(F)F)cc1` (stereo partly specified), the molecule was called inactive in assay [1], in [2], in assay [3], in assay [4], in assay [5] and in assay [6]. In addition, the result in assay [7], in assay [9] and in assay [8] was inactive.
On to `CC(C)(C#N)N=NC(C)(C)C#N`, for which the outcome in [1], in assay [2], in assay [3], in assay [4], in [5] and in assay [7] was inactive. For the same molecule, the result in assay [9] and in [8] was inactive.
